Screening data: PubChem, several laboratories
Bim-Mcl-1 – disrupts Bim peptide binding to human Mcl-1 | Bead-based flow cytometry, Bim peptide-Mcl-1 binding | inhibition, % at 10 µM | hit rate 0.1% among 190,000 | AID 1009; in the data active means inhibition above about 40%;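 further: 0% = no compound tracer wells and 100% = peptide blocker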
Target sequence (Q07820 whole entry, looked up): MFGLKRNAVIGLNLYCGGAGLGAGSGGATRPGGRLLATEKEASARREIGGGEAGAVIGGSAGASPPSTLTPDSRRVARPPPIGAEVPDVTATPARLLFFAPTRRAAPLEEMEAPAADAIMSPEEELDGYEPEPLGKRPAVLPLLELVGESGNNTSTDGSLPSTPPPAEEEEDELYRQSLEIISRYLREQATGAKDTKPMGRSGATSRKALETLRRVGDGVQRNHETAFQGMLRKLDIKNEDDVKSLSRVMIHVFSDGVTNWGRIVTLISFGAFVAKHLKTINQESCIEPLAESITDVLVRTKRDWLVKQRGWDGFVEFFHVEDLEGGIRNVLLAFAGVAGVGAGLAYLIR
Mcl1-Noxa inh – disrupts binding of human Mcl-1 to Noxa peptide; Q07820; TR-FRET Mcl-1/Noxa peptide binding, 2 h; inhibition, % at 21.7 µM; hit rate 1.5% among 220,000;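 active means compounds that cut the protein-peptide binding signal by more than 50% relative to plate controls in a single-dose test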;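 further: His-tagged Mcl-1 with rhodamine Noxa BH3 peptide and terbium anti-His antibody; 0% = Mcl-1 plus Noxa peptide wells and 100% = peptide-only wells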
Mcl1-Bid inh – disrupts binding of human Mcl-1 to Bid peptide; Q07820; TR-FRET Mcl-1/Bid-Dy647 peptide binding, 1536-well; inhibition, % at 21.7 µM; hit rate 0.97% among 220,000; AID 1021;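 active means compounds that cut the binding signal by more than half at the single screening dose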;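 further: His-tagged Mcl-1 with europium anti-His antibody binding Bid BH3 peptide; 0% = Mcl-1 plus peptide wells and 100% = peptide-only wells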
MCL1 BIM primary – inhibitors of human MCL1 binding to BIM-BH3 peptide; GST-MCL1 / FITC-Bim-BH3 fluorescence polarization; inhibition, % at 10.9 µM; hit rate 0.68% among 320,000;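 active means inhibition above the mean inhibition of all tested compounds plus 3 SD, set per campaign, cut at about 40% in these data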;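 further: 0% = DMSO wells and 100% = unlabeled Bim-BH3 peptide control; higher means more loss of mP so more displacement of Bim peptide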
GLD-1 RNA inh – GLD-1-TGE RNA interaction inhibition (C. elegans) | hit rate 0.44% among 320,000 | inhibition, % at 5.96 µM | AID 2280 | purified GLD-1 + fluorescein TGE RNA, fluorescence polarization;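 active means percent inhibition above a per-plate cutoff, the plate mean of test compounds plus 3 SD, cut at about 30% in these data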;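 further: 0% = DMSO wells with GLD-1 and probe and 100% = wells lacking GLD-1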
BCLXL inh – inhibitors of human Bcl-xL. GST-Bcl-xL / FITC-Bim BH3 peptide fluorescence polarization. inhibition, % at 10.9 µM. hit rate 0.7% among 320,000;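 active means inhibition above the mean of all tested compounds plus 3 SD, cutoff set per campaign, cut at about 30% in these data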;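 further: 0% = DMSO wells and 100% = unlabeled Bim-BH3 peptide competitor; inhibitors lower millipolarization by displacing the labeled peptide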
Target sequence (Q07817 whole entry, looked up): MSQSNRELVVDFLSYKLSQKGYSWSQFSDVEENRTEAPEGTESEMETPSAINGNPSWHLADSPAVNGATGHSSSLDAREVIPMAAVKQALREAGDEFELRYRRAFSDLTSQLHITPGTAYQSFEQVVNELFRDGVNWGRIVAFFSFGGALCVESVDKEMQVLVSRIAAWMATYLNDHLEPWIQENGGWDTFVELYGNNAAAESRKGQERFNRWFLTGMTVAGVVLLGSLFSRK
Starred values were filed as active, the others as inactive; · = no result shown. An excerpt weighted towards active compounds, which were near 2.3% of everything screened.

SMILES	Bim-Mcl-1	Mcl1-Noxa inh	Mcl1-Bid inh	MCL1 BIM primary	GLD-1 RNA inh	BCLXL inh
CCOc1cc(N2CCOCC2)c(OCC)cc1NC(=O)C1CC(=O)N(c2ccc(C)cc2)C1 (stereo not drawn)	·	·	·	5	1	2
CCC(=O)OCCNc1cc(Sc2nc3ccccc3[nH]2)c2nonc2c1[N+](=O)[O-]	1	57*	-72	9	0	10
Cc1ccc2cc(/C=N/NC(=O)c3ccccc3O)c(Cl)nc2c1	10	64*	-7	8	8	3
CC(/C=C/c1ccc(N(C)C)cc1)=N/N=C1/NC(=O)CC(C(=O)Nc2ccc(Cl)cc2)S1 (stereo not drawn)	-2	-62	-57	-33	-12	-7
Cc1ccc(-c2cc(C(=O)N/N=C/c3ccc(Cl)cc3)n[nH]2)o1	·	·	·	3	4	4
Nc1nc2nonc2nc1N1CCCCC1	0	3	-18	25	9	34*
O=C1c2ccc([N+](=O)[O-])cc2NC(c2ccco2)N1/N=C/c1ccco1 (stereo not drawn)	·	84*	-24	-13	-2	-4
CC(=O)Sc1nc(-c2ccccc2)[nH]c1S(=O)(=O)c1ccc(C)cc1	-2	70*	-53	-12	4	-2
OCCC1CN(Cc2cc3c(cc2Cl)OCO3)CCN1Cc1ccccc1 (stereo not drawn)	-3	8	-20	8	2	3
COc1ccccc1NS(=O)(=O)c1cccc(NC(=O)C2CC(=O)N(Cc3ccccc3)C2)c1 (stereo not drawn)	1	12	88*	0	6	-1
O=C(N/N=C/c1c(O)n(-c2ccccc2Cl)c(=O)c2ccccc12)c1cccnc1	0	55*	-86	·	·	·
COc1ccc(/C=C2\Oc3cc(OCC(=O)N4CCC[C@H]4CO)ccc3C2=O)c(OC)c1	·	·	·	-49	-82	-29
CC(=O)c1cc(C#N)c(NCCCN(C)C)nc1C	3	3	56*	2	2	2
CC(C)c1ccc(/C=N/NC(=O)c2ccccc2Cl)cc1	45*	20	-3	-2	3	1
Cc1ccsc1C(=O)N(C)C1CCS(=O)(=O)C1 (stereo not drawn)	·	·	·	-4	1	-7
C=CCOc1ccc2ccccc2c1CNCCCN1CCOCC1	0	18	0	6	-4	6
CC(C)C(C)NC(=O)CN1C(=O)NC2(CCc3ccccc32)C1=O (stereo not drawn)	·	·	·	-9	1	-3
O=[N+]([O-])c1c(NCCO)cc(N2CCCCCC2)c2nonc12	·	·	·	1	8	5
NC(=O)c1ccc(NC(=O)COC(=O)CC2Sc3ccccc3NC2=O)cc1 (stereo not drawn)	·	·	·	1	-2	-5
CCOc1ccc(S(=O)(=O)N2CCCCC2)cc1NS(=O)(=O)c1cccs1	·	·	·	-4	3	2
Oc1ccc(-c2nc(-c3ccc(O)c(O)c3)cs2)cc1	0	59*	-2	24	-2	18
O=C(CCCCCCCC(=O)c1ccccc1)c1ccccc1	-1	10	-13	-5	1	-9
Cc1oc2c(CN3CCC(C)CC3)c(O)ccc2c(=O)c1-c1ccccc1	·	·	·	6	14	34*
Cc1ccc(-c2nc3c(c(=O)[nH]c(=O)n3Cc3ccccc3)n2C)o1	0	97*	38	·	·	·
COc1ccc2nc3ccccc3nc2c1	6	8	-11	36	27	35*
SMILES	Bim-Mcl-1	Mcl1-Noxa inh	Mcl1-Bid inh	MCL1 BIM primary	GLD-1 RNA inh	BCLXL inh
CN(CC(=O)Nc1ccccc1Cl)C1CCS(=O)(=O)C1 (stereo not drawn)	·	·	·	3	3	36*
O=C(CCSCc1ccccc1Cl)NCc1ccco1	1	12	-23	3	1	8
Oc1ccc(C=Nc2cccc3ncccc23)c(O)c1	0	4	-62	29	55*	29
CCCCCCc1cc2cc(S(=O)(=O)c3ccc(F)c(Cl)c3)c(=O)oc2cc1O	4	14	18	3	97*	7
Cc1ccc(N=Cc2c(O)ccc3ccccc23)cc1F	-2	34	-3	13	1	1
CC1(C)Cc2c(c(-c3ccco3)nc3sc4c(NCC5CCCO5)ncnc4c23)CO1 (stereo not drawn)	7	51*	-3	1	4	3
C=CCOc1ccc(/C=C2\SC(=S)N(C(C(=O)O)c3ccccc3)C2=O)cc1 (stereo not drawn)	·	72*	25	·	·	·
CCc1cc(=O)oc2cc(OCc3ccc(C(=O)O)o3)ccc12	·	·	·	1	3	4
CCN(CC)c1ccc(NC(=O)COC(=O)CCC(=O)c2ccc(F)cc2)cc1	-5	70*	-68	21	1	10
O=C(COc1ccc(Br)cc1)OCCN1CCCCC1	·	·	·	3	10	-1
O=c1oc2ccccc2c(O)c1CN1CCCCC1	-3	-2	-8	1	6	4
COc1ccc(NC(=O)COc2coc(CN3CCN(c4ccccc4)CC3)cc2=O)cc1	·	·	·	8	0	14
CCN(CC)c1ccc(/C=C(/C#N)c2nc3ccc(C)cc3[nH]2)c(OC(C)C)c1	-6	·	-35	24	6	42*
O=C(Nc1ccc2ccccc2c1)c1cn(-c2ccccc2)nc1-c1cccs1	-2	-34	-13	-3	8	0
CCOc1ccc(C2C(C#N)=C(N)Oc3cc(C)n(Cc4ccco4)c(=O)c32)cc1OC (stereo not drawn)	0	1	-30	14	2	7
CCOC(=O)c1ccc(NCCc2ccc(OC)c(OC)c2)c(N)c1	·	·	·	-8	-11	-10
CNc1ccc(/C=C(\C#N)c2ccccn2)cc1[N+](=O)[O-]	-1	64*	39	40*	15	37*
Cc1ccc2oc(-c3ccc(C)c(NC(=S)NC(=O)c4cccs4)c3)nc2c1	-4	38	53*	7	0	2
O=C(NCc1cccc(Cl)c1)c1cnccn1	-3	23	-10	46*	25	45*
CC(=O)N1CCN(c2ccc(Nc3ncnc4c3oc3ccccc34)cc2)CC1	2	68*	20	-1	6	3
